# Compound activity: PubChem BioAssay, SRMLSC
# In the library only some 6.8% were active in any assay of this set; here they are far more common.
# NADH coupling: inhibition of NAD/NADH coupling enzymes, library profiling | IC50, µM (doses to about 10 µM) | hit rate 0.02% among 65,000 | coupled PK/LDH NADH assays, four targets;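 active means single-dose screening hits from any of four coupled enzyme assays that gave an IC50 when retested across doses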;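 further: the DPM-DC format reads NADH fluorescence rather than 340 nm absorbance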
# A340 absorber: compound absorbs light at 340 nm | compound absorbance at 340 nm, fold over control | fold change at 10 µM | 65,000 tested, under 10 active | AID 708;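 active means at 10 µM dose, initial 340 nm absorbance at least 2 fold that of control wells; inactive means change under 2 fold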;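 further: initial absorbance extrapolated from kinetic A340 decline of NADH oxidation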
# MK inhibit: inhibitors of Streptococcus pneumoniae mevalonate kinase. purified MK, PK/LDH-coupled NADH absorbance 340 nm. inhibition, % at 10 µM. hit rate 0.48% among 65,000;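 active means ranked among the strongest by inhibition in the single 10 µM screen, a fixed top-ranked set picked for dose follow-up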
# Spn PMK inh: S. pneumoniae PMK inhibition. purified PMK, PK/LDH-coupled NADH absorbance 340 nm. inhibition, % at 10 µM. hit rate 0.49% among 65,000. AID 539;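 active means top-ranked compounds by inhibition in the single 10 µM screen, taking a fixed number of the strongest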
# Autofluor 339: intrinsic fluorescence of library compounds, ex339/em460 – biochemical, MLSMR library, data from DPM-DC assay, artefact control, profiling panel; compound autofluorescence, ex339/em460 nm, NADH buffer; stronger effect = higher value; 1 = no-compound wells, NADH background; fluorescence fold increase at 10 µM; hit rate 5.5% among 65,000; AID 709;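 active means at 10 µM, mean starting fluorescence two-fold or more over control wells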;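 further: signal is the first read of a kinetic run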
# Spn DPM-DC inh: S. pneumoniae DPM-DC inhibition. purified DPM-DC, PK/LDH coupled NADH fluorescence. hit rate 0.49% among 65,000. calls only at 10 µM;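 active means the 320 compounds with the highest percent inhibition in the single-dose primary screen, excluding strongly autofluorescent ones, cut at about 32% in these data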;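 further: kinetic rate of NADH fluorescence loss reporting ADP formed by the decarboxylase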
# Numbers stand for hits; – = inactive; · = no result shown; + = active, no number; [ ] = dose if it differs, or a comment.
SMILES,NADH coupling,A340 absorber,MK inhibit,Spn PMK inh,Autofluor 339,Spn DPM-DC inh
O=C(c1ccccc1)c1ccc(C(=O)N2CCN(c3ccc(F)cc3)CC2)o1,–,–,–,–,–,–
COc1ccc(NS(=O)(=O)c2coc(C(N)=O)c2)cc1Cl,–,–,–,–,–,–
CCOc1nc(-c2ccc(OC)cc2)ccc1-c1noc(-c2ccncc2)n1,–,–,–,–,3,–
Cc1cc(=O)[nH]c2ccccc12,–,–,–,–,–,+
CCOc1ccccc1NC(=O)CSc1nc2cccnc2n1C,–,–,–,–,–,–
COC(=O)c1cc2c(=O)n3ccccc3nc2n(C(C)C)c1=N,–,–,–,–,3.9,·
Cc1cc(N2CCN(c3ccccc3F)CC2)nc2cc(O)ccc12,–,–,–,–,3.1,–
CCOC(=O)C1C(C#N)=C(N)OC(C)=C1c1ccncc1 (stereo not given),–,–,–,–,–,–
CSc1ccc(Cl)c(C(=O)OCC(=O)N2CCOCC2)c1,–,–,–,–,–,–
Cc1cccc(-c2nc(C#N)c(NC3CCCCC3)o2)c1,–,–,–,–,2.1,–
CCOC(=O)c1ccc(S(=O)(=O)N2CCN(CC(=O)NC(=O)NC3CCCCC3)CC2)cc1,–,–,–,–,–,–
CCCCn1c(=NC(=O)c2ccco2)c(C(=O)OCC)cc2c(=O)n3ccccc3nc21,–,–,–,–,2.2,·
O=c1[nH]c(NCCO)nc2c1C1(CCCCC1)Cc1ccccc1-2,–,–,–,–,3.9,·
Cc1c(C(=O)NC2CC2)oc2ccc(S(=O)(=O)N3CCCCCC3)cc12,–,–,–,–,–,+
O=C(Nc1ccc(Cn2nnc3ccccc32)cc1)c1ccco1,–,–,–,–,–,–
Cc1ccc2[nH]c3c(NCCCN4CCCC4=O)ncnc3c2c1,–,–,–,–,3.8,·
CC(=O)c1ccc(OCC(O)CN(C)Cc2cccs2)cc1 (stereo not given),–,–,–,–,–,–
CC1CN(S(=O)(=O)c2ccc(C(=O)Nc3nnc(-c4ccc5c(c4)CCCC5)o3)cc2)CC(C)O1 (stereo not given),–,–,–,–,2.14,·
O=C(c1cccc(C(=O)N2CCN(c3ccccc3F)CC2)n1)N1CCN(c2ccccc2F)CC1,–,–,–,–,–,–
O=C(CSc1nnc(COc2ccccc2)n1-c1ccccc1)c1cccs1,–,–,–,25,–,–
Cc1cc2n(n1)C(c1ccc(N(C)C)cc1)Nc1ccccc1-2 (stereo not given),–,–,–,–,3.7,·
CC1CCCN(S(=O)(=O)c2cccc(-c3cn4cccnc4n3)c2)C1 (stereo not given),–,–,–,–,3.6,·
COc1ccccc1N=c1oc2cc(O)ccc2cc1C(N)=O,–,–,–,–,3.58,–
COC(=O)C1=C(C)NC2=C(C(=O)CCC2)C1c1ccsc1 (stereo not given),–,–,–,–,–,–
CCOC(=O)c1cc2c(=O)n3cccc(C)c3nc2n(C)c1=N,–,–,–,–,–,–
SMILES,NADH coupling,A340 absorber,MK inhibit,Spn PMK inh,Autofluor 339,Spn DPM-DC inh
N#Cc1c(N)nc(SCC(=O)NCCc2ccccc2)c(C#N)c1-c1cccs1,–,–,–,–,2.3,·
CN1CCN(Cc2c(O)ccc3c(=O)c(Oc4ccccc4Cl)c(C(F)(F)F)oc23)CC1,–,–,–,–,–,–
CCOC(=O)C1=C(C)NC(C)=C(C(=O)OC)C1c1cccc(Cl)c1Cl (stereo not given),–,–,–,–,–,–
CCCCn1ccc(=O)c2c(C(F)(F)F)nccc21,–,–,–,–,–,–
O=S(=O)(Nc1ncccc1O)c1ccc(Cl)cc1,–,–,–,–,–,–
CSc1nnc(N(CCC#N)CCC#N)s1,–,–,–,–,–,–
CCN(CC)CCCN(Cc1cc2cc(OC)ccc2[nH]c1=O)C(=O)Nc1ccc(F)cc1,–,–,–,–,2,–
CCCCn1c(SCC(=O)NCc2ccco2)nc2ccc(N3CCOCC3)cc2c1=O,–,–,–,–,3.8,–
COc1ccccc1C1C=C(c2ccc(Cl)cc2)Nc2nc(NS(C)(=O)=O)nn21 (stereo not given),–,–,–,–,3.98,·
CCOc1nc(-c2ccc(OC)cc2)ccc1-c1noc(-c2cccnc2)n1,–,–,–,–,–,–
COCCCNC(=O)c1ccc(N2CCCC2)c(NS(=O)(=O)c2ccc(C)cc2)c1,–,–,–,25,–,–
COc1ccc(NC(=O)c2ccco2)cc1NC(=O)c1ccc(Br)o1,–,–,–,–,–,–
CCOc1ccccc1-c1nc(C(N)=O)c2[nH]c(=O)n(-c3cccc(C)c3)c2n1,–,–,–,–,2.5,–
CCCn1c(C)nc2c(c1=O)c1nc3ccccc3nc1n2-c1ccc2c(c1)OCCO2,–,–,–,–,2.6,+
CCCn1c(NC(=O)c2cccc(S(=O)(=O)N3CCCC3)c2)nc2ccccc21,–,–,–,–,–,–
CC1=C(C(=O)OCC2CCCO2)C(c2ccccc2)NC(=O)N1 (stereo not given),–,–,–,–,–,–
Cn1cc(C(=O)NCCN2CCN(c3cccc(Cl)c3)CC2)c2c3ccccc3n(C)c2c1=O,–,–,–,–,2,–
CCOC(=O)C1CCCN(Cc2ccc3c(c2)OCO3)C1 (stereo not given),–,–,–,–,–,–
COC(=O)Cc1ccc2c3ccccc3n(C)c2c1,–,–,–,–,–,–
Cc1cccn2c(=O)c3cc(C#N)c(=NC(=O)c4ccc5c(c4)OCO5)n(CC(C)C)c3nc12,–,–,–,–,2.5,+
COc1ccc(OC)c(-c2nc(C(N)=O)c3[nH]c(=O)n(-c4ccc(F)cc4)c3n2)c1,–,–,–,–,–,–
CCOc1cc(NC(=O)c2ccco2)c(OCC)cc1NC(=O)CCc1ccc(OC)cc1,–,–,–,–,2.11,+[fluoresces]
N#CCSc1nc2ccc(N3CCCCC3)cc2c(=O)n1Cc1ccccc1,–,–,–,–,3,–
CCN(CC)C(=O)NC1CC2CCCC(C1)N2Cc1ccccc1 (stereo not given),–,–,–,27,–,–
Cc1nnc(SCC(=O)Nc2ccccc2N2CCOCC2)s1,–,–,–,–,–,–
SMILES,NADH coupling,A340 absorber,MK inhibit,Spn PMK inh,Autofluor 339,Spn DPM-DC inh
COc1cc(CN2CCN(c3cccc(C)c3C)CC2)cc(Br)c1O,–,–,–,–,–,–
COc1ccc(-c2cc3nc4c(c(=O)n3[nH]2)CCC4)cc1,–,–,–,–,2.1,·
Cc1ccccc1C(=O)c1ccc2c(c1)n(C)c(=O)n2C,–,–,–,–,–,–
CC1=C(C(=O)OC(C)C)C(c2cccnc2)C2=C(CCCC2=O)N1 (stereo not given),–,–,–,–,2.25,·
Cc1cccc(C(=O)Nc2ccccc2C(=O)OCc2c(C)noc2C)c1,–,–,42,–,–,–
CC(=O)N1CCc2cc(Br)cc(S(=O)(=O)NCC3CCCO3)c21 (stereo not given),–,–,–,–,–,–
